# Laboratory results: PubChem BioAssay AID1347075 (National Center for Advancing Translational Sciences (NCATS), 2019)
# Values joined by “and” are separate entries in the source; they are usually repeats but may differ in a detail not shown here. Equal entries are not always repeated. Among all 400,000 compounds or so, about 5,500 (1.4%) were called active. Inconclusive results (about 9%) are left out. The sample holds actives, similar compounds and a random draw of the others, so the mix is not that of the screen. A number with no mark means an inactive call. The call rests on the fitted dose curve; in most records, active means well fitted cell-killing curve with a large enough effect; inconclusive means small, poorly fitted or top-dose-only effect, or effect the other way; inactive means flat fitted curve, though single readings scatter.
# Test: qHTS assay for MDR1-selective chemotherapeutics: Primary screen using the parental adenocarcinoma cell KB-3-1; further: nearly all actives have a fitted effect of over 60% in size
# Conditions: KB-3-1 viability, CellTiter-Glo ATP luminescence, 72 h; series mostly up to 46.1 µM; activity change, negative = cytotoxic: at the top concentration
# Procedure, shortened: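 Parental KB-3-1 adenocarcinoma cells in phenol-red-free DMEM with 10% FBS were pin-treated with compounds at several concentrations, incubated 72 h at 37 °C, and viability read by CellTiter-Glo luminescence; concentration-effect curves were fitted after normalization.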
# On the % scale 0 is the no-effect control and ±100 the full control effect; potency means the concentration at half of the fitted maximal effect.
Compound,"activity change, negative = cytotoxic",Potency
CC(=O)Nc1ccc2nc(NC(=O)CS(=O)(=O)c3ccc(F)cc3)sc2c1,8.18%,–
COc1ccc(N2CCN(C(=O)C3CCCN(C(=O)c4cc5sccc5n4C)C3)CC2)cc1 (centres undefined),-12.9%,–
CC(Sc1nnc2c(n1)C1CCC2(C)C1(C)C)C(=O)Nc1ccccc1 (centres undefined),-0.569%,–
CCCn1c(=N)c(C(=O)NCc2ccccc2)cc2c(=O)n3cccc(C)c3nc21,2.22%,–
COc1ccccc1CNC(=O)CS(=O)(=O)c1cccc2nsnc12,-7.34%,–
Cc1ccc(C)c(N2CCN(C(=O)CN3C(=O)COc4ccc(S(=O)(=O)N5CCCCCC5)cc43)CC2)c1,-28%,–
COc1ccccc1OCc1ccc(C(=O)NC(C)c2ccccc2)o1 (centres undefined),-14.5%,–
O=C(NCc1ccc(Cl)cc1)c1ccc2c(c1)nnn2C1CCCC1,-5.59%,–
COc1ccc(-c2c(C)nn3c(N4CCC(C(=O)NCCC(C)C)CC4)cc(C)nc23)cc1OC,-6.48%,–
OCCNc1ncnc2oc(-c3ccco3)c(-c3ccco3)c12,-17.6%,–
CN(C)C(=O)c1coc2nc3ccccc3nc12,-3.25%,–
CSc1oc(-c2cccs2)nc1S(=O)(=O)c1ccc(Br)cc1,0.965%,–
CCCCCCCCn1c2c(c(=N)c3c1CCC3)CCCC2,–,0.411 µM (active)
CCn1c(=O)c2ccccc2n(CC(=O)N2CCCc3ccccc32)c1=O,-0.819%,–
COc1ccccc1CNC(=O)CCCn1c(=O)c2ccccc2n(CC(=O)Nc2ccc(C)cc2Cl)c1=O,1.36%,–
CC1(C)CCSC(/C=C/c2ccccc2)=N1,–,14.6 µM (active)
CCOC(=O)c1ccc(NC(=O)CCS(=O)(=O)c2ccc3c(c2)oc(=O)n3C)cc1,22.5%,–
COc1cc(C2c3cc4c(cc3C(O)C3COC(=O)C23)OCO4)cc(OC)c1OC (centres undefined),–,146 nM (active) and 164 nM (active)
O=C(Nc1ccc(Cl)cc1)c1cnn2c1NC(=C1CC1)C=C2C(F)F,29.6%,–
Cc1ccc(C)c(OCC(=O)Nc2sc3c(c2C#N)CCCC3)c1C,-13.9%,–
CCOC(=O)c1cc2c(=O)n3ccccc3nc2n(Cc2ccco2)c1=NC(=O)c1ccc(F)cc1,13.8%,–
CC(C)(C)n1nc(Cc2cccc3ccccc23)c(C#N)c1N,-23.1%,–
Clc1ccc(C[n+]2cc(-c3ccccc3)n3c2CCC3)cc1,–,7.31 µM (active)
CSc1nnc(NC(=O)c2nc(S(=O)(=O)Cc3ccc(C)cc3)ncc2Cl)s1,–,16.4 µM (active)
O=C(NCC(c1ccco1)S(=O)(=O)c1cccs1)c1ccc(F)cc1 (centres undefined),8.37%,–

Compound,"activity change, negative = cytotoxic",Potency
CCC(C)N(c1ccc(/C=C/c2ccnc3ccccc23)cc1)C(C)CC (centres undefined),0%,–
Cn1c(-c2ccc(C(=O)c3ccccc3)s2)nc2ccccc21,-3.28%,–
COc1ccccc1C(=O)NCCn1cc(SCc2ccccc2Cl)c2ccccc21,-13.7%,–
CN(C)c1ccc(/C=c2\[nH]c(=O)/c(=C/c3ccc(N(C)C)cc3)[nH]c2=O)cc1,0.186%,–
CCN(CC)S(=O)(=O)c1ccc(N(C)Cc2ccc(C(F)(F)F)cc2)nc1,–,10.3 µM (active)
Cc1cc(NC(=O)COc2ccccc2C#N)no1,4.1%,–
C/C(=N\NC(=O)c1ccoc1C)c1ccccc1O,–,14.6 µM (active)
O=C(NCC(c1cccnc1)N1CCc2ccccc21)c1cccc(C(F)(F)F)c1 (centres undefined),-8.05%,–
COc1cc(CCC(=O)N2CCN(c3ccccc3Cl)CC2)cc(OC)c1OC,3.22%,–
CCOC(=O)c1c(C)oc2nc(C)nc(N(CC(C)C)CC(C)C)c12,3.41%,–
Cc1ccc(C(=O)N2CCCC(c3ccccc3)=N2)cc1,-8.58%,–
CCCOc1ccc(-c2cccc(NS(=O)(=O)c3ccccc3)c2)nn1,-16.5%,–
Cc1cc(C)c(NC(=O)c2cc3sc(Cl)cc3n2C)c(C)c1,1.75%,–
Cc1ccc(N(C)C(=O)C2CCN(S(=O)(=O)c3ccc4c(c3)CCCN4C(=O)C3CCC3)CC2)cc1,17.9%,–
Cn1cc(S(=O)(=O)N2CCCCCC2)cc1C(=O)N1CCN(c2ccc(F)cc2)CC1,-0.904%,–
Cc1ccccc1-c1nc2cc(NC(=O)c3cccc(OCCC(C)C)c3)ccc2o1,0%,–
CS(=O)(=O)Nc1ccc(C(=O)N2CCCC2)cc1,-5.39%,–
O=C(NCc1cccnc1)C(=O)NCC(c1cccnc1)N1CCN(c2ccccc2)CC1 (centres undefined),2.59%,–
Oc1ccc(Br)cc1C1C=C(c2ccc3c(c2)OCO3)NC(c2ccc(Cl)cc2)N1 (centres undefined),-20.8%,–
Cc1nn(CC(=O)O)c(=O)c2cc3cc(F)ccc3n12,-16.2%,–
CSc1n[nH]c(-c2ccco2)n1,-2.46%,–
Cc1ccc(NC(=O)COC(=O)C2CC2)cc1S(=O)(=O)N1CCOCC1,12.9%,–
CC(C)(C)OC(=O)N(Cc1ccco1)S(=O)(=O)c1ccccc1Br,-12.7%,–
COc1cc(OC)cc(C(=O)NCCc2csc3nc(-c4ccccc4F)nn23)c1,-3.67%,–
O=C1OC(C(=O)Nc2cccc(Br)c2)Cc2ccccc21 (centres undefined),-3.58%,–

Compound,"activity change, negative = cytotoxic",Potency
CCc1ccc(NC(=O)Cn2c(=O)n(CCC(=O)NCc3ccc4c(c3)OCO4)c(=O)c3ccccc32)cc1,-7.33%,–
Cc1cc(C)cc(NS(=O)(=O)c2ccc(-c3cc(C)no3)s2)c1,–,3.26 µM (active)
O=C1CCC[C@@H]2C[C@@]3(C[C@@H]4CCN1[C@H]24)Nc1ccccc1NC3=NCc1ccccc1,6.89%,–
C=CCSC1=C(C#N)C(c2cc(Br)c(O)c(OC)c2)CC(=O)N1 (centres undefined),2.37%,–
COc1ccccc1C(=O)Nc1ccc(C)c(S(=O)(=O)N2CCCCC2)c1,0%,–
Cc1nc2nc(NCc3cccc(Br)c3)[nH]n2c(=O)c1Cc1ccccc1,-16.3%,–
NC(N)=Nc1nc2ccc(Br)cc2c(=O)[nH]1,3.81%,–
COc1ccc(S(=O)(=O)NCc2cccn2Cc2cccc(C)c2)cc1,–,inactive
O=C(CSc1nc2c(c(=O)[nH]1)CN(Cc1ccc3c(c1)OCO3)CC2)Nc1cc(F)ccc1F,1.29%,–
COc1cc(OC)c(N2CC(C(=O)Nc3cc(Cl)ccc3N3CCOCC3)CC2=O)cc1Cl (centres undefined),–,5.8 µM (active)
COc1cc(C(=O)N2CCN(C(=O)COc3cccc(C)c3)CC2)cc(OC)c1OC,-6.07%,–
CCOc1cc(/C=C(\C#N)C(=O)Nc2ccccc2C)ccc1OCc1cc(=O)n2nc(CC)sc2n1,-5.35%,–
COc1cccc(NC(=O)Cn2c(=O)cc(C)c3c(C)nn(-c4cccc(F)c4)c32)c1,4.05%,–
CSc1nc(-c2ccccc2)nc(C(Cl)Cl)n1,–,2.91 µM (active)
Cc1nnc(NC(=O)CSc2nccn2-c2cccc(C)c2C)s1,–,3.66 µM (active)
O=C(Nc1ncc([N+](=O)[O-])s1)C1COc2ccccc2O1 (centres undefined),–,16.4 µM (active)
COC(=O)c1c(C)oc(C)c1S(=O)(=O)NCc1ccc(Cl)cc1,-8.99%,–
COc1ccc(Nc2cc(=O)n(-c3ccccc3)c3c2c(=O)n(C)c(=O)n3C)cc1,43%,–
CCC(CC)C(=O)N1CCc2cc(OC)c(OC)cc2C1COc1ccc(F)cc1 (centres undefined),15.8%,–
CCc1ccc(C2CC(=O)c3c([nH]c(C(=O)OCc4ccc(C)cc4)c3C)C2)cc1 (centres undefined),-10.1%,–
CCc1cccc(-n2nnc(-c3nsc(NC(=O)c4ccc(C)cc4)n3)c2C)c1,0.369%,–
COc1ccc(CNC(=O)c2cc3c(=O)[nH]c4ccc(C)cc4c3s2)c(OC)c1,5.62%,–
Cn1nc(-c2ccccc2)c(CSc2cccc(Cl)c2)c1Cl,–,23.1 µM (active)
CCOc1ccccc1N(CC)C(=O)c1cc2ccc3cccnc3c2[nH]1,-25%,–
CCc1ccc(Sc2cc(C(=O)NCCCOC(C)C)c3ccccc3n2)cc1,-1.08%,–

Compound,"activity change, negative = cytotoxic",Potency
Cc1ccc(-c2nc(CS(=O)(=O)CC(=O)NCc3ccccc3Cl)c(C)o2)cc1,16.7%,–
O=C(NCCNc1ccc([N+](=O)[O-])cc1Cl)c1ccccc1F,-1.36%,–
O=S1(=O)CCOC[C@H](CC2CCCCC2)N1Cc1ccc(F)cc1,–,16.4 µM (active)
CCOC(=O)C1C(C)C(C(C)(C)C)N(S(=O)(=O)c2ccc(C)cc2)C1c1ccccc1 (centres undefined),–,23.1 µM (active)
NS(=O)(=O)c1ccc(CNC(=O)c2cccc(S(=O)(=O)N3CCc4ccccc43)c2)cc1,-2.94%,–
COc1cc(/C=N/O)cc(Br)c1OCc1cccc(Cl)c1,–,14.6 µM (active)
N#Cc1c(-c2cccs2)nc(SCC(=O)c2ccc(Br)cc2)[nH]c1=O,2.12%,–
COc1ccc(/C=C2\N=C3CCCN3C2=O)cc1,5.91%,–
O=C(NNS(=O)(=O)c1ccc(F)cc1)c1ccc([N+](=O)[O-])cc1Cl,-17%,–
COc1ccc(Cn2cc(C(=O)c3ccc(C)cc3)c(=O)c3cc(OC)c(OC)cc32)cc1,11.2%,–
O=C(COC(=O)c1cnc(Cl)c(Cl)c1)NCc1ccco1,8.56%,–
CC(=O)N1c2ccc(S(=O)(=O)N3CCCCCC3)cc2CC1C(=O)NCc1ccccc1C (centres undefined),5.84%,–
O=C(c1cccc(Cl)c1)N1CCN(CCc2ccncc2)CC1,-4.29%,–
O=C(Nc1ccc(-c2nc3cc(NC(=O)c4ccccc4Cl)ccc3o2)cc1)c1ccccc1Cl,-9.52%,–
CCOC(=O)c1ccc(N2C(=O)c3n[nH]c(-c4ccco4)c3C2c2ccc(O)cc2)cc1 (centres undefined),-1.36%,–
O=C(c1ccc(Cl)cc1)n1nc(-c2cccnc2)nc1NCc1ccc(F)cc1,5.88%,–
N#Cc1nc(NCc2ccc(Cl)c(Cl)c2)c2ncn(CCCO)c2n1,0%,–
Cc1ccc(NC(=O)Cn2nnc(C(=O)NCc3ccco3)c2N)c(C)c1,-2.38%,–
CCN(CC)CCOc1ccc2c(c1)C(=NNC(=O)c1ccccn1)c1cc(OCCN(CC)CC)ccc1-2,–,14.6 µM (active)
CC(=O)N1CCc2cc(S(=O)(=O)NC(Cc3ccccc3)C(=O)NCc3ccc(C)cc3)ccc21 (centres undefined),0.414%,–
COc1ccccc1N1CCN(C(=O)c2cc(=O)c3cc(C)ccc3o2)CC1,–,13 µM (active)
COc1ccc(NC(=O)C(c2ccccc2)N2Cc3ccccc3C2=O)cc1 (centres undefined),11.2%,–
CCOC(=O)c1ccc(N2C(=O)c3[nH]nc(-c4ccccc4)c3C2c2ccc(C(C)C)cc2)cc1 (centres undefined),–,18.4 µM (active)
Cc1ccc(N2CCN(C(=S)Nc3cc(C)ccn3)CC2)cc1,31.7%,–
